# Experimental data reported in ChEMBL document CHEMBL4513216, “Probing the Open Global Health Chemical Diversity Library for Multistage-Active Starting Points for Next-Generation Antimalarials” (ACS Infect Dis, 2020).
# The whole screen tested about 69,000 compounds, of which about 8,600 (12%) showed an effect of 50% or more. The list comes from a sample in which strong results are over-represented; it also holds similar structures and randomly drawn compounds.
# System: Plasmodium berghei
# Test: Screen against P. berghei liver stage (PbLuc), transformed with Luciferase, at 10uM
# Type: functional, HepG2
# Settings: tested at 10 uM
row,Compound,INHIBITION
1,COCC1CN(C(=O)Cc2ccsc2)Cc2c1cnn2C (stereo unspecified),46.2%
2,CC1(C)CN=C(N2CCN(CC3CCOC3)CC2)S1 (stereo unspecified),32%
3,c1ccc(C(Cn2cnnc2)N2CCOCC2)nc1 (stereo unspecified),70.4%
4,Cc1csc(NC(=O)Cn2nc(C)ccc2=O)n1,37.8%
5,CCN1CCN(C(=O)c2ccc3c(c2)OCC(=O)N3)[C@H]2CS(=O)(=O)C[C@H]21,58.2%
6,Cc1nsc(N2CCN(CC(=O)NCc3cccnc3)CC2)n1,-101%
7,CCCc1noc(CN2CCC(NC(=O)c3ccc(C)s3)CC2)n1,25%
8,O=C1CNc2ncnc(N3CCN(c4ccccc4F)CC3)c2N1,59%
9,O=C(Cc1ccc(F)cc1)N1CCN(CC(O)c2ccccc2)CC1 (stereo unspecified),29.7%
10,COCCN1C(=O)CC[C@@H]2[C@H]1CCN2C(=O)N(C)C,-37.8%
11,COc1ccnc(CN2CCC=C(C(C)NC(C)=O)C2)c1OC (stereo unspecified),36.2%
12,CCOc1ccnc(NCCc2nc(C)cc(=O)[nH]2)n1,23.3%
13,CNS(=O)(=O)Cc1cccc(CNc2ccc(C#N)cn2)c1,-55%
14,CCOC(=O)CC(c1ccc(OC)cc1)c1c(O)n[nH]c1C (stereo unspecified),-14.9%
15,CC(C)=CCCC1(C)CCC(=O)N(CCNc2nc(C)cc(=O)[nH]2)C1 (stereo unspecified),18.5%
16,CC(C)N(C)C[C@H]1C[C@@H]2CN(Cc3ccco3)C[C@@H]2O1,8.74%
17,CN(C)S(=O)(=O)N1CC[C@]2(C[C@H](Oc3cccnc3)CO2)C1,0%
18,Cc1ccc(-c2cnnc(N3CCCC3c3nccs3)n2)o1 (stereo unspecified),12.6%
19,CN(Cc1cnn(C)c1)S(=O)(=O)N1CCCC1c1ccco1 (stereo unspecified),52.2%
20,O=C(NCc1nnc2n1CCC2)c1cccc(Br)c1,-57.5%
21,CCN1CCC2(CN(C(=O)N(C)C)CC23CCN(CC2CC2)CC3)C1=O (stereo unspecified),-38.1%
22,CN(CCCNC(=O)c1ccccc1F)CC(F)(F)F,52.3%

row,Compound,INHIBITION
1,O=S(=O)(c1cccs1)N1CCCC(c2nccs2)C1 (stereo unspecified),-27.4%
2,CS(=O)(=O)N1CCCn2nc(CNc3cc(C#N)ccn3)cc2C1,23%
3,CN(C)[C@@H]1CN(C(=O)COc2cccc(F)c2)C[C@H]1O,54.5%
4,Cc1ccc(CN2Cc3c(cnn3C)C(COCC3CC3)C2)s1 (stereo unspecified),65.6%
5,O=C(NC1CC1)C1CCCN(c2cc(-n3cncn3)ncn2)C1 (stereo unspecified),40.4%
6,CN(C)CCN1C(=O)CCC12CCN(C(=O)c1cccnc1)CC2,13.2%
7,CNC(=O)c1cnc(C=Cc2cc(OC)c(O)c(OC)c2)s1,50%
8,CN(Cc1cncnc1)[C@@H]1CN(C(=O)C2CC2)[C@@H]2CCCO[C@H]12,-7.7%
9,O=C(CCc1cc2n(n1)CCCN(CCc1ccccc1)C2)NC1CC1,24.1%
10,Cn1cc(C(=O)NCc2ccc(N3CCCC3)nc2)ccc1=O,35.9%
11,Cc1cn[nH]c1C1CCCCN1C(=O)CCc1c(C)n[nH]c1C (stereo unspecified),33.7%
12,Cc1nc2ccc(Cl)cn2c1CN1CCN(S(=O)(=O)N2CCCC2)CC1,57.55%
13,CC(C)N1CC2(CCC1=O)CCN(c1ccnc3ccccc13)CC2,20.5%
14,O=c1c2sccc2ncn1Cc1cc(C2CC2)[nH]n1,37.6%
15,CN(C)CC(=O)N1CCC2(CC1)COCCN(Cc1ccncc1)C2,61.4%
16,Cn1ccc(C(=O)Nc2cc(F)ccc2OCC2CCCO2)cc1=O (stereo unspecified),15.6%
17,Cc1occc1C(=O)N1CCC2(CC1)CN(c1ccccn1)CCO2,14.8%
18,CC(C)c1noc(CCC(=O)NC(C)c2nnc3n2CCC3)n1 (stereo unspecified),20.6%
19,Cc1noc(C)c1CN1CC[C@H]2OCC[C@@]2(C(=O)N2CCCO2)C1,37.5%
20,CN(CCc1ccccc1)c1cnn(CC(=O)N2CCSCC2)c(=O)c1,38.5%
21,Cc1ccnn1CCC(=O)N(Cc1ccsc1)CC(C)C,41.5%
22,O=C(Cc1ccccc1F)N1CCN(C(=O)c2cccc(F)c2)CC1,27.6%

row,Compound,INHIBITION
1,CCNC(=O)N1CCC(c2ccccc2)C1 (stereo unspecified),-31%
2,Cc1nc(C)n(CC2CN(Cc3noc(C4CC4)n3)CCO2)n1 (stereo unspecified),16.8%
3,c1ccc(Cc2nc(C3CC3)nn2-c2ccc3c(c2)OCCO3)nc1,-52.4%
4,Cc1ncc(CN(C)C(=O)Nc2ccc(CN3CCOC3=O)cc2)s1,22.5%
5,Cc1csc(NC(=O)C2CSCCC(=O)N2)n1 (stereo unspecified),24.5%
6,CCSCc1csc(-c2ccc(S(C)(=O)=O)cc2)n1,-35.8%
7,NC1CCCCN(Cc2cc(-c3ccccc3OC(F)(F)F)no2)C1 (stereo unspecified),79.7%
8,C[C@@H]1CN(C(=O)CCCN2CCOCC2)CC[C@@]1(O)C1CCC1,64.9%
9,CC(C)(C)n1ncc2c(=O)n(CC(=O)NCc3ccco3)cnc21,-28.5%
10,CC[C@H]1CN(C(=O)c2ccc(-n3cnnc3)nc2)CC[C@@]1(C)O,53.8%
11,O[C@@]1(c2ccccn2)CC[C@H]2CN(Cc3ccccn3)C[C@H]21,29.3%
12,N#Cc1cccc(CN2CC[C@@H]3[C@@H]2CC(=O)N3Cc2ccncc2)c1,29.9%
13,Cc1nc(Nc2ncccn2)cc(C2CCCN2Cc2ncc[nH]2)n1 (stereo unspecified),18.9%
14,CCNC(=O)c1ccc(NC(=O)N(C)Cc2cc(C)on2)cc1,-41.4%
15,c1ccc(CN2CCCn3nnc(CNc4ncccn4)c3C2)nc1,-18.4%
16,CC(C)c1ccc(CN2CCC3(CCCN(c4nncs4)C3)C2)cc1 (stereo unspecified),60.4%
17,Cc1nc2c(cc1C(=O)O)CCN(CC1CC1)CC2,74.9%
18,CC(NC(=O)NCCCn1ccnc1)c1nncn1C (stereo unspecified),-6.61%
19,N#Cc1ccc(CNCCS(=O)(=O)N2CCc3ccccc32)cc1,60.3%
20,Cc1ccoc1C(=O)NC1CCN(Cc2csc3c(F)cccc23)CC1,87.4%
21,CCCn1nc(C)c(CN(CCN(C)C)Cc2ccccn2)c1C,13.7%
22,c1cc(CN2CCOCC3(CCN(CC4CCOCC4)CC3)C2)ccn1,39.2%

row,Compound,INHIBITION
1,Cc1nn(CCO)cc1CN1CCCC1c1nc2c(C)cccc2[nH]1 (stereo unspecified),71.1%
2,COc1ccc(CN2C[C@@H]3COC[C@]3(CN(C)C)C2)cc1,20.5%
3,CSc1cccc(CN(C)C(=O)Cn2ncc(N(C)C)cc2=O)c1,4.64%
4,CC(C)Oc1ncccc1CNC(=O)c1cnccn1,7.12%
5,CN(C)C1(CNc2nccc(C3CCCC3)n2)CCOCC1,-15.3%
6,Cc1c(CNC(=O)NCc2cccc(-n3cncn3)c2)cnn1C,-40.4%
7,Cc1nc(N(C)C2CCCCC2)ncc1C(C)NC(=O)c1cccnc1 (stereo unspecified),77.5%
8,CNc1snc(C)c1C(=O)N1CCCC(n2ccnc2C)C1 (stereo unspecified),37.9%
9,Cc1nc(NC(=O)OC(C)(C)C)sc1C(N)=O,-0.514%
10,CC(C)CCn1cc(C(C(=O)O)N2CCSCC2)cn1 (stereo unspecified),17.6%
11,c1cnc(CC2COCCN(C3CCCCC3)C2)cn1 (stereo unspecified),14%
12,CC[C@@H](CO)Nc1cc(-c2cn[nH]c2)ncn1,50.1%
13,O=S(=O)(c1ccccc1)N1CCC[C@]2(C[C@H](OCC3CC3)CO2)C1,19.4%
14,Cc1cc(C(=O)N2CCCC(c3cc(C(F)(F)F)[nH]n3)C2)on1 (stereo unspecified),33.8%
15,Cn1nccc1-c1nnn2c1COC(CNCc1nccs1)C2 (stereo unspecified),38.3%
16,Cc1cc(C(=O)NC2CCN(CC(N)=O)CC2)nn1C(C)(C)C,-1.54%
17,COc1ccc(S(=O)(=O)N2Cc3c(CN(C)C)nn(C)c3C2)cc1,-6.23%
18,COc1ccc(CCCC(=O)NCc2c(C)noc2C)cc1F,29.3%
19,CCc1ccc(CNc2cc(-c3ccoc3C)nn2CCO)o1,54.4%
20,C=C(Cl)CN(C)C1CCN(CCc2ccccn2)CC1,35.9%
21,CCC(CO)NCc1ccc(-c2ccc(F)cc2)o1 (stereo unspecified),14.4%
22,CCCc1nc2c(c(C)c(C)n2Cc2ccccn2)c(N)c1CC,68.1%

row,Compound,INHIBITION
1,COC1CCN(C(=O)CCn2cccn2)CC1,-9.85%
2,O=C(CN1CCC[C@@H]1C(=O)O)NCCOc1cccc(C(F)(F)F)c1,-0.18%
3,O=C(O)Cn1nc(C2CC2)c2c(-c3ccco3)ccnc21,22%
4,Cc1ncc(CN2CCOC(c3ccc(-c4ccccc4F)cn3)C2)s1 (stereo unspecified),95.3%
5,c1cc(-c2nn3c(CN4CCOCC4)nnc3s2)ccn1,26.7%
6,COCCN1CCN(Cc2cnc(C)nc2)CC1,-9.32%
7,Cc1nn(C)c(Cl)c1C1CCCN1Cc1ccccn1 (stereo unspecified),8.64%
8,Cc1ccc(NC(=O)c2ncc(C(N)=O)cc2Cl)cc1F,-10.8%
9,Cc1cc(CNC(=O)N2CCN(c3ccccc3)CC2)no1,14.2%
10,CO[C@@H]1CN(c2ccccc2)S(=O)(=O)[C@@]12CCN(C(C)=O)C2,34.3%
11,NC(=O)c1csc(C(=O)N2CCCCC2Cn2cccn2)c1 (stereo unspecified),17.8%
12,CC1(C(=O)NC2CCCC2)CCCN(c2cnccn2)C1 (stereo unspecified),-4.51%
13,Cc1ncc2c(n1)CN(Cc1nc(-c3ccsc3)no1)CC2,21%
14,CCOC(=O)NCc1nn(CCN2CCCC2)c(=O)c2ccccc12,48.8%
15,CN(C)S(=O)(=O)N1CCCC(C)(c2ncc(C(N)=O)s2)C1 (stereo unspecified),23.9%
16,N#Cc1ccc(NC2CCN(CC(F)F)CC2)c(F)c1,8.53%
17,O=C(c1ccccn1)N1CCC2(CCCN(c3nncs3)C2)C1 (stereo unspecified),28.5%
18,CN1CC(=O)N(C2CCNCC2)Cc2c(NCC(C)(C)C)ncnc21,47.4%
